Bioassay records (PubChem)
CYP2C19 activ: increases human CYP2C19 enzyme activity | recombinant CYP2C19, luciferin-H EGE luminescence; active compounds read high; 0 = fully inhibited enzyme, 1 = untreated enzyme | activation factor at 5 µM | AID 1025 | P33261 | 96,000 tested, under 10 active;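 active = activation factor of at least 2 at 5 µM in the primary screen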
Target sequence (P33261 whole entry, looked up): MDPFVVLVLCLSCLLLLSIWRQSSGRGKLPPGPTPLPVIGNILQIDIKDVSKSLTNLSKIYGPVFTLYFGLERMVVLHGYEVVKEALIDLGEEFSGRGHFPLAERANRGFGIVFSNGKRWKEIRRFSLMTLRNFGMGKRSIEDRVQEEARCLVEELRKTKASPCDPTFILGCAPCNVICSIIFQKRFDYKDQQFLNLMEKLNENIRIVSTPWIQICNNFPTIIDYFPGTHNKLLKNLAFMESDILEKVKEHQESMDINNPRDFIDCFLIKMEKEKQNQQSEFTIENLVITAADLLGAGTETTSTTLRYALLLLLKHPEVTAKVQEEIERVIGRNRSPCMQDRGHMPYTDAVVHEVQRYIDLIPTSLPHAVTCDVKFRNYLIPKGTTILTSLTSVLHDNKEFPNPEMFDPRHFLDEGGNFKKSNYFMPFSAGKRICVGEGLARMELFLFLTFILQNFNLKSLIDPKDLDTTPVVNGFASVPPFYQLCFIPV
EphB4 antag: blocks human EphB4 binding to ephrin-B2; EphB4 LBD / TNYL-RAW-Alexa532 peptide, fluorescence polarization; 0.15% of 97,000 active; inhibition, % at 7 µM;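 active = inhibition above the screen-wide mean inhibition plus 3 SD, cut at about 15% in these data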
CYP2C9 inh: inhibitors of human CYP2C9. P11712. CYP2C9 Supersomes, luciferin-H conversion, luminescence. inhibition, % at 5 µM. 20% of 96,000 active;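 active = blocking of liver enzyme CYP2C9 beyond about 50% at 5 µM, limit read from the data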
CYP2C19 inhib: inhibitors of human CYP2C19. CYP2C19 Supersomes, luciferin-H EGE luminescence, 30 min. inhibition, % at 5 µM. 21% of 96,000 active;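 active = CYP2C19 inhibition above a set limit at 5 µM in the primary screen, cut at about 50% in these data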
CYP2C9 act: increases human cytochrome P450 2C9 activity; recombinant CYP2C9, luciferin-H conversion, luminescence; active compounds read high; factor 1 = untreated enzyme, 0 = blocked; activation factor at 5 µM; 1.4% of 96,000 active; AID 1024;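 active = activation factor of 2 or more for CYP2C9 at a 5 µM dose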
Hits are given with their value; n = inactive; x = no result given. An excerpt weighted towards active compounds, which were near 27% of everything screened.

SMILES	CYP2C19 activ	EphB4 antag	CYP2C9 inh	CYP2C19 inhib	CYP2C9 act
CCN(CC)c1ccc(NC(=O)CSc2nnc(N)s2)cc1C	n	n	n	n	n
CC(C)(C)NC(=O)CSC(=Nc1ccc(F)cc1)NC#N	n	n	n	72	n
O=C1Nc2cc(S(=O)(=O)N3CCCC3)ccc2N2CCCC12 (configuration not stated)	n	n	n	n	n
COc1ccc(C(=O)N=c2sc3c(C)ccc(OC)c3n2C)cc1	n	n	52.8	n	n
CC(C)(C)CC(=O)OCC(=O)Nc1cc(C(C)(C)C)nn1-c1ccccc1	n	n	n	n	n
CCc1cccc2c1NC(=O)[C@]21[C@@H]2C(=O)N(Cc3ccccc3)C(=O)[C@@H]2[C@@H]2CCCN21	n	n	n	n	n
CCOC(=O)C1CCCN(Cc2cccs2)C1 (configuration not stated)	n	n	n	88	n
CCc1ccccc1NC(=S)N(CCN(C)C)C(C)c1ccccn1 (configuration not stated)	n	n	n	n	n
Cc1ccc(NS(=O)(=O)c2cccc(C(=O)n3ncc(C#N)c3N)c2)c(C)c1	n	x	51	n	n
COc1ccc(NS(=O)(=O)c2ccc(C)c(C(=O)O)c2)cc1	n	n	n	n	n
CC1=C(C(=O)Nc2ccccc2)C(c2cccnc2)n2nc(-c3cccnc3)nc2N1 (configuration not stated)	n	n	75	n	n
Cc1cccc(C)c1NC(=O)c1ccc(-n2cncn2)nc1	n	n	66	93	n
O=C1NC2(CCCC2)N=C1c1ccc(Cl)cc1	n	n	n	84	n
Cc1nc2ccc(NC(=O)c3cc(S(=O)(=O)N4CCOCC4)ccc3C)cc2s1	n	n	n	n	n
COc1ccc2nc(NC(=O)CSc3nnc4n3C(C)(C)Cc3ccccc3-4)sc2c1	n	n	n	n	n
COC(=O)CSC1=C(C#N)C(c2ccc(C)cc2)C2=C(CCCC2=O)N1 (configuration not stated)	n	16	n	n	n
CCC(C)NC(=O)c1ccc(CS(=O)(=O)c2ccc(OC)cc2)o1 (configuration not stated)	n	n	n	n	n
O=C(NCc1ccc(F)cc1)c1cc(-c2ccco2)on1	n	n	n	n	n
CCC(=O)N1CCN=C1SCc1ccccc1Cl	n	n	n	70	n
COc1ccccc1CN(C)C(=O)C1COc2ccccc2O1 (configuration not stated)	n	n	n	98	n
Cc1cc(NC(=O)c2noc3c2CCc2ccccc2-3)n(-c2ccccc2)n1	n	x	n	n	n
CCOC(=O)CSc1ncc(OC)c(=O)[nH]1	n	n	n	n	n
COc1ccccc1-c1nnc(SCC(=O)N2CCC(C)CC2)o1	n	n	n	76	3.9
O=C(NCc1ccc(F)cc1)c1cc2sccc2n1Cc1ccc(F)cc1	x	n	x	x	x
Cc1[nH]c2ccccc2c1C(=O)COC(=O)C1CCC(=O)N1 (configuration not stated)	n	n	n	n	n
SMILES	CYP2C19 activ	EphB4 antag	CYP2C9 inh	CYP2C19 inhib	CYP2C9 act
CCOC(=O)C1CCCN(Cc2ccccc2Cl)C1 (configuration not stated)	n	n	n	80	n
N=c1oc2ccc3ccccc3c2cc1-c1nnc2n1CCCCC2	n	n	n	n	2.1
CC1CCCCC1NC(=O)CC1Oc2ccccc2NC1=O (configuration not stated)	n	n	n	n	n
CCOC(=O)c1ccc(NC(=O)CC2COc3ccccc3O2)cc1 (configuration not stated)	n	n	63	n	n
CC1CC(Nc2cccc(O)c2)=CC(=O)O1 (configuration not stated)	n	n	n	n	n
COc1cc(C2NC(=O)C(C#N)=C(S)N2c2ccc(C)cc2)ccc1OC(C)C (configuration not stated)	n	n	n	n	n
O=c1[nH]c(CN2CCN(c3ccc(F)cc3)CC2)nc2ccccc12	n	n	n	n	n
COc1cccc(OCc2nnc(SCC(=O)NCc3ccco3)n2CCc2ccccc2)c1	n	n	90.8	88.1	n
Cn1c(=O)c2c(nc(CN3CCC(C(N)=O)CC3)n2Cc2c(Cl)cccc2Cl)n(C)c1=O	n	n	68	n	n
Cc1[nH]nc(-c2ccc(OCc3cnn(-c4ccccc4)c3)cc2O)c1Oc1ccccc1F	n	n	n	n	n
N/C(=N\S(=O)(=O)c1ccc(Cl)s1)c1ccccc1	n	n	n	96.7	n
